The list is not random: actives were taken first. Their share in the collection is about 2.4%.
Hsp90 Hop PPI: changes Hsp90-Hop TPR2A binding signal, up or down | AID 595 | 0.44% of 71,000 active | Potency, µM (titrated, usually from 57 µM) | AlphaScreen TPR2A-His6 binding biotin-Hsp90 C-terminal peptide; active means well fitted curve in either direction with a large enough effect; inconclusive means small, poorly fitted or top-dose-only effect, or another doubt
ALOX15 inhib: 15-hLO (ALOX15) enzyme inhibition. P16050. purified 15hLO-1, xylenol orange hydroperoxide absorbance. Potency, µM (doses to about 57.1 µM), hits mostly inhibitors. 1.4% of 74,000 active. AID 887; further: nearly all actives have a fitted effect of over 55% in size
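Compounds were preincubated 15 min at room temperature with 40 nM purified human enzyme (25 mM Hepes pH 7.5, 0.01% Triton X-100); 50 uM arachidonic acid reacted 6 min. Fe-xylenol orange detection, 30 min, absorbance ratio 573/405 nm.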
15-hLO-2 inh: blocks human 15-lipoxygenase 2 activity | 0.56% of 110,000 active | purified 15hLO-2, xylenol orange hydroperoxide absorbance | O15296 | AID 881 | Potency, µM (top dose mostly 57.1 µM), hits mostly inhibitors; further: nearly all actives have a fitted effect of over 60% in size
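Read-out: hydroperoxide product oxidises ferrous iron, measured as xylenol orange complex via the 573-to-405 nm absorbance ratio after 30 min. Reaction: 50 nM enzyme, 15 min compound preincubation, 45 uM arachidonic acid, 90 min RT, Hepes pH 7.5 with Triton X-100.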
Caspase-7 inhib: caspase-7 (human) inhibition, allosteric or competitive; recombinant caspase-7, Ac-DEVD-AFC fluorescence rate; Potency, µM (top dose mostly 57.5 µM), hits mostly inhibitors; 0.02% of 75,000 active; AID 889; active means well fitted inhibition curve with a large enough effect in the main read-out, with a control signal flat, not every such curve was filed as active; inconclusive means small, poorly fitted or top-dose-only effect, or a change in a side signal
Tau filament bind: binders of human tau filaments | P10636 | recombinant tau filaments, thioflavin S fluorescence, 15 h; filaments grown with octadecylsulfate alongside compound | Potency, µM (series often up to 57.1 µM) | 2% of 71,000 active | AID 596;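 further: actives lower thioflavin S fluorescence by blocking filaments or displacing dye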
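His-tagged recombinant human tau (exons 2, 3, 10; 1 uM final) fibrillized with 30 uM sodium octadecylsulfate, 15 h at 37 C, in pH 7.4 HEPES buffer with 10 uM thioflavine S and 5 mM DTT. Reduced ThS fluorescence (450/510 nm) marks activity.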
Casp1 inh: blocks human caspase-1 allosterically or competitively; P29466; Caspase-1 enzyme, Ac-WEHD-AFC fluorogenic rate; Potency, µM (titrated, usually from 57.5 µM), hits mostly inhibitors; 0.03% of 75,000 active; AID 900
Hits are given with their value; [ ] = dose if it differs, or a comment. Unless noted, the call rests on the fitted dose curve; in most records, active means well fitted curve in the direction sought with a large enough effect; inconclusive means small, poorly fitted or top-dose-only effect, or another doubt; inactive means no such curve, though single readings can be large; an effect the other way counts as inactive or inconclusive.

`CC(=O)Nc1ccc(NC(C)=O)s1` gave Hsp90 Hop PPI inactive, ALOX15 inhib 20µM, 15-hLO-2 inh inactive, Caspase-7 inhib inactive, Tau filament bind inactive and Casp1 inh inactive.
C[C@@]12C(=O)OC(=O)[C@@]1(C)C1CCC2O1 was read as ALOX15 inhib inactive, 15-hLO-2 inh inactive, Caspase-7 inhib inactive and Casp1 inh inactive.
`COc1ccc(-c2nc3cnc(N4CCOCC4)nc3n(-c3ccc(OC)cc3)c2=O)cc1` gave Hsp90 Hop PPI inconclusive, ALOX15 inhib 16µM, 15-hLO-2 inh inconclusive, Caspase-7 inhib inconclusive and Tau filament bind inactive.
For Cc1cccc(C)c1OCC(=O)NCc1nnc(SCC(=O)NC2CCCCC2)n1C the results were Hsp90 Hop PPI inactive, ALOX15 inhib inactive, 15-hLO-2 inh inactive, Caspase-7 inhib inactive, Tau filament bind inactive and Casp1 inh inactive.
`CC(=O)Nc1ccc(S(=O)(=O)Nc2nc(CN3CCOCC3)nc3sc4c(c23)CCCC4)cc1` gave 15-hLO-2 inh inactive.
`CN(C)c1ccc(N=Cc2ccco2)cc1` gave Hsp90 Hop PPI inconclusive, ALOX15 inhib inconclusive, 15-hLO-2 inh 32µM, Caspase-7 inhib inactive, Tau filament bind 13µM and Casp1 inh inactive.
`NC(=O)SCC(=O)Nc1ccc(Cl)cc1` gave ALOX15 inhib 25µM, 15-hLO-2 inh inconclusive, Caspase-7 inhib inactive and Casp1 inh inactive.
For COc1ccc(-c2ccc(C#N)c(OC(=O)c3c(Cl)cccc3Cl)n2)cc1 the results were 15-hLO-2 inh inactive.
COc1cc(=O)n(C)c2c(OCC(O)C(C)(C)O)cccc12 (stereo not drawn) was read as ALOX15 inhib inactive, 15-hLO-2 inh inactive, Caspase-7 inhib inactive and Casp1 inh inactive.
C[C@@]12C(=O)OC(=O)[C@@]1(C)[C@@H]1CC[C@@H]2O1 was read as Hsp90 Hop PPI inactive, ALOX15 inhib inactive, 15-hLO-2 inh inactive, Caspase-7 inhib inactive, Tau filament bind 32µM and Casp1 inh inactive.
`CSc1nc(-c2ccco2)nn1S(=O)(=O)c1ccccc1` gave Hsp90 Hop PPI inactive, ALOX15 inhib inactive, 15-hLO-2 inh inactive, Caspase-7 inhib inactive, Tau filament bind inactive and Casp1 inh inactive.
Screening COc1ccc(OC)c(NC(=O)C2CCCN2C(=O)C2CCC(C)CC2)c1 (stereo not drawn) returned Hsp90 Hop PPI inactive, ALOX15 inhib inactive, 15-hLO-2 inh inactive, Caspase-7 inhib inactive, Tau filament bind 20µM and Casp1 inh inactive.
O=C(Cn1nnc2ccccc21)NCc1ccccc1 was read as Hsp90 Hop PPI inactive, ALOX15 inhib inactive, 15-hLO-2 inh inactive, Caspase-7 inhib inactive, Tau filament bind inactive and Casp1 inh inactive.
`c1csc(CNc2nc(-c3ccoc3)nc3ccccc23)c1` gave Hsp90 Hop PPI inactive, ALOX15 inhib inconclusive, 15-hLO-2 inh inactive, Caspase-7 inhib inactive, Tau filament bind 25.1µM and Casp1 inh inactive.
`NC(=S)NNC(N)=S` gave Hsp90 Hop PPI inactive, ALOX15 inhib inactive, 15-hLO-2 inh inactive, Caspase-7 inhib inactive, Tau filament bind inactive and Casp1 inh inactive.
CC(C)c1ccc(CNc2ccc(N3CCOCC3)cc2)cc1 was read as Hsp90 Hop PPI inconclusive, ALOX15 inhib 7.94µM, 15-hLO-2 inh inactive[2.29 µM], Caspase-7 inhib inactive, Tau filament bind 25.1µM and Casp1 inh inactive.
Cc1c2oc3c(C)ccc(C(=O)N[C@@H]4C(=O)N[C@H](C(C)C)C(=O)N5CCC[C@H]5C(=O)N(C)CC(=O)N(C)[C@@H](C(C)C)C(=O)O[C@@H]4C)c3nc-2c(C(=O)N[C@@H]2C(=O)N[C@H](C(C)C)C(=O)N3CCC[C@H]3C(=O)N(C)CC(=O)N(C)[C@@H](C(C)C)C(=O)O[C@@H]2C)c(N)c1=O was read as Hsp90 Hop PPI inactive, ALOX15 inhib 13µM, 15-hLO-2 inh inactive[0.0915 µM], Caspase-7 inhib inconclusive and Tau filament bind inactive.
Screening Cc1ccsc1/C=N/NC(=O)c1sccc1C returned 15-hLO-2 inh inactive.
`CCCn1c(=O)c2c(C(=O)OCC)cc(-c3ccco3)nc2n(CCC)c1=O` gave 15-hLO-2 inh inactive.
Screening O=C(c1ccc(Cl)cc1)N1CCC(c2nc(-c3cccs3)no2)CC1 returned Hsp90 Hop PPI inactive, ALOX15 inhib inactive, 15-hLO-2 inh inactive, Caspase-7 inhib inactive, Tau filament bind inactive and Casp1 inh inactive.
`CCOc1cc(C2NC(=O)NC(O)(C(F)(F)F)C2C(=O)c2ccc(OC)cc2)ccc1O` (stereo not drawn) gave Hsp90 Hop PPI inactive, ALOX15 inhib inactive, 15-hLO-2 inh inactive, Caspase-7 inhib inactive, Tau filament bind inactive and Casp1 inh inactive.

Source: PubChem (National Center for Advancing Translational Sciences (NCATS))
